Laboratory results from PubChem BioAssay (EPA / NIEHS).
Inconclusive results are not listed. Active and inactive are the calls of the source. Rule for the calls, unless noted: active = hit-call score of the fitted dose curve at least 0.9, where 1 is the maximum; inactive = score below 0.9.

Tests used:
[1] = ATG_NF_kB_CIS: Attagene CIS-FACTORIAL HepG2 Assay for human Nuclear Factor Kappa B (NF-kB) (AID 2282991); details: HepG2 Attagene cis-factorial NF-kB reporter mRNA; actives raise or lower the signal
Outline: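 Multiplexed cis-reporter assay in transiently transfected HepG2. 24 h treatment; RNA isolated, RT-PCR, labelled fragments resolved by CE. DMSO baseline.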

[2] = ATG_NRF2_ARE_CIS: Attagene CIS-FACTORIAL HepG2 Assay for human Nuclear Factor Erythroid 2 Related Factor 2 (NFR2) response to Antioxidant Response Elements (ARE) (AID 2282992); details: HepG2 Attagene ARE/NRF2 reporter, transcription factor activity; actives raise or lower the signal
Outline: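 Endogenous transcription factor activity read out as reporter transcript levels (RT-PCR plus capillary electrophoresis, fluorescence) in transiently transfected HepG2 cells. Measured at 24 h after dosing; gain or loss of signal fitted versus DMSO.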

[3] = ATG_Oct_MLP_CIS: Attagene CIS-FACTORIAL HepG2 Assay for human Octamer-Binding Transcription Factor (Oct) (AID 2282993); details: HepG2 Attagene cis-factorial Oct reporter, mRNA; actives raise or lower the signal
Outline: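 HepG2 cells transiently transfected with cis-element-driven reporter transcription units (endogenous TF activity); 24 h compound exposure. Reporter mRNA quantified by RT-PCR, 6-FAM labelling, HpaI digestion and capillary electrophoresis; bidirectional fit versus DMSO baseline.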

[4] = molecular target: Cellular tumor antigen p53 (Homo sapiens) (UniProt P04637); assay: ATG_p53_CIS: Attagene CIS-FACTORIAL HepG2 Assay for human p53 Transcription Factor (AID 2282994); details: HepG2 p53 cis-element reporter, Attagene mRNA; actives raise or lower the signal
Sequence of Cellular tumor antigen p53 (Homo sapiens) (P04637 whole entry, looked up): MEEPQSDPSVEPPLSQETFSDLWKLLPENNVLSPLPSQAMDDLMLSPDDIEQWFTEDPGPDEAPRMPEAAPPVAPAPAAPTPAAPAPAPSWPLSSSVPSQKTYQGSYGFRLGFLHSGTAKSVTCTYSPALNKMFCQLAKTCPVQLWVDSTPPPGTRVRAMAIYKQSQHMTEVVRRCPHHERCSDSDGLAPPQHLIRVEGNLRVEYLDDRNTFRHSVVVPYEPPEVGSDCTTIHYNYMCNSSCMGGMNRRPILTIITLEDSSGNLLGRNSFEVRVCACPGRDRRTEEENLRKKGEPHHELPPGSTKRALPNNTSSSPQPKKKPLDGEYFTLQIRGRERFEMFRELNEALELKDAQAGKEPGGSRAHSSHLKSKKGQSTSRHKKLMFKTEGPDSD
Outline: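 Endogenous p53 activity read in transiently transfected HepG2 from a cis-element-driven reporter transcript after 24 h exposure. RNA reverse-transcribed, PCR-amplified, fluorescently labelled and sized by capillary electrophoresis; gain or loss fitted against DMSO baseline.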

[5] = BSK_3C_TissueFactor: BioMAP Diversity Plus: 3C Assay for Tissue Factor Biomarker Activity (AID 2282997); details: BioMAP 3C HUVEC, tissue factor biomarker readout; actives raise or lower the signal
Outline: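 Readout: Tissue Factor ELISA. Cells: human primary umbilical vein endothelium. Time: 24 h after dosing. Analysis: bidirectional fit, DMSO baseline.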

[6] = BSK_3C_uPAR: BioMAP Diversity Plus: 3C Assay for Urokinase-type plasminogen activator receptor (uPAR) Biomarker Activity (AID 2282998); details: BioMAP 3C HUVEC, uPAR biomarker ELISA; actives raise or lower the signal
Outline: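 Primary human umbilical vein endothelial cells, 3C system; surface uPAR measured by ELISA 24 h after dosing. Cytotoxicity via SRB total protein in parallel cultures; bidirectional fit against DMSO.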

[7] = BSK_3C_VCAM1: BioMAP Diversity Plus: 3C Assay for Vascular cell adhesion molecule 1 (VCAM1) Biomarker Activity (AID 2282999); details: BioMAP 3C HUVEC, VCAM1 ELISA, cytokine-stimulated; actives raise or lower the signal
Outline: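 Vascular primary endothelium (human umbilical vein) was exposed to chemicals and assayed 24 h later. VCAM-1 levels came from ELISA, with DMSO serving as baseline for bidirectional fitting.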

[8] = BSK_4H_Eotaxin3: BioMAP Diversity Plus: 4H Assay for Eotaxin 3 Biomarker Activity (AID 2283000); details: primary human endothelial cells (HUVEC); actives raise or lower the signal
Outline: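 HUVEC, 24 h post-dose, ELISA for Eotaxin-3/CCL26. Gain or loss of signal fitted bidirectionally vs DMSO baseline.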

[9] = molecular target: human Peroxisome Proliferator-activated Receptor delta (PPARd), PPARD (gene 5467) (UniProt Q03181); assay: ATG_PPARd_TRANS: Attagene TRANS-FACTORIAL HepG2 Assay for human Peroxisome Proliferator-activated Receptor delta (PPARd) (AID 2283002; active = hit-call score of the fitted dose curve at least 0.9, where 1 is the maximum)
Sequence of human Peroxisome Proliferator-activated Receptor delta (PPARd), PPARD (gene 5467) (Q03181 whole entry, looked up, the tested form may be a part): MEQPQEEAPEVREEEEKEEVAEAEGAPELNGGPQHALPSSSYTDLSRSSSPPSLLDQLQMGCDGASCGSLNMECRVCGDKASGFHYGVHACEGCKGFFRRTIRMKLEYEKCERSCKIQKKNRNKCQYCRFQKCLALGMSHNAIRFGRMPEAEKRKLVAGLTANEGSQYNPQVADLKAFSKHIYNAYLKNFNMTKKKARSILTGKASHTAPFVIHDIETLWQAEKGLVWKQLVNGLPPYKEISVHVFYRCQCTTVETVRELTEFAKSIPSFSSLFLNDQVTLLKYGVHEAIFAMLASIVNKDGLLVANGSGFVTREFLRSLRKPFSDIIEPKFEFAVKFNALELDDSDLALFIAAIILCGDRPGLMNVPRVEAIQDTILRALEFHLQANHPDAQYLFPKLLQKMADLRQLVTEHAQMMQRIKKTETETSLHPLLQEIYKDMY
Outline: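 Measured quantity: GAL4-UAS reporter transcript induction in HepG2 after 24 h chemical dosing, with NR-Gal4 chimeras supplied by transient transfection. Detection by RT-PCR and capillary electrophoresis; upward fit against DMSO.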

[10] = read-out: Intercellular Adhesion Molecule 1 (ICAM1), ICAM1 (gene 3383); assay: BSK_3C_ICAM1: BioMAP Diversity Plus: 3C Assay for Intercellular Adhesion Molecule 1 (ICAM1) Biomarker Activity (AID 2283003); details: primary human endothelial cells (HUVEC); actives raise or lower the signal
Outline: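 ELISA read-out of ICAM-1; HUVEC (primary human), 3C system, 24 h post-dosing; bidirectional fit vs DMSO baseline.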

[11] = BSK_3C_Proliferation: Cell Proliferation Assessment in the BioMAP Diversity Plus: 3C Assay (AID 2283006); details: primary human endothelial cells (HUVEC);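 for AC50: potency may reflect either rise or fall in cell number versus DMSO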
Outline: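 HUVEC, sub-confluent; 48 h chemical exposure; 10% TCA fix, 0.1% SRB stain, A560 total protein. Gain or loss of signal fitted both directions vs DMSO control.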

[12] = molecular target: Peroxisome proliferator-activated receptor gamma (Homo sapiens) (UniProt P37231); assay: ATG_PPARg_TRANS: Attagene TRANS-FACTORIAL HepG2 Assay for human Peroxisome Proliferator-activated Receptor-gamma (PPARg) (AID 2283007; active = hit-call score of the fitted dose curve at least 0.9, where 1 is the maximum)
Sequence of Peroxisome proliferator-activated receptor gamma (Homo sapiens) (P37231 whole entry, looked up): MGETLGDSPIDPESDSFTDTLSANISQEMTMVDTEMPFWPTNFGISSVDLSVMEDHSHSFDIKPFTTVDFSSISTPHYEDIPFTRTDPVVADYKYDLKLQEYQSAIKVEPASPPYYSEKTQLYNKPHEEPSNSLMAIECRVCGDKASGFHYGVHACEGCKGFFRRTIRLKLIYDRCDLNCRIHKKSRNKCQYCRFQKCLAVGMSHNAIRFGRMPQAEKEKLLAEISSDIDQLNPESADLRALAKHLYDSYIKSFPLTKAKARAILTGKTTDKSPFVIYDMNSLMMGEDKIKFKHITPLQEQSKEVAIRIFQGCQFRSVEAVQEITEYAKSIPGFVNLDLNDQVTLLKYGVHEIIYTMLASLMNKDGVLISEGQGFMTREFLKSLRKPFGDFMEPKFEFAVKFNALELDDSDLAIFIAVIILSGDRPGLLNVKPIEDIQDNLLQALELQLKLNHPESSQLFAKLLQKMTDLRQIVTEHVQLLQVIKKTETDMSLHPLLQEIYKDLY
Outline: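 Human hepatoma HepG2, transient MRTU transfection, 24 h treatment. mRNA reporter signal by RT-PCR plus capillary electrophoresis, fluorescence detection; fitted for increase over DMSO negative control.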

[13] = molecular target: Retinoic acid receptor RXR-alpha (Homo sapiens) (UniProt P19793); assay: ATG_RXRa_TRANS: Attagene TRANS-FACTORIAL HepG2 Assay for human Retinoid X Receptor alpha (RXRa) (AID 2283012; active = hit-call score of the fitted dose curve at least 0.9, where 1 is the maximum)
Sequence of Retinoic acid receptor RXR-alpha (Homo sapiens) (P19793 whole entry, looked up, the tested form may be a part): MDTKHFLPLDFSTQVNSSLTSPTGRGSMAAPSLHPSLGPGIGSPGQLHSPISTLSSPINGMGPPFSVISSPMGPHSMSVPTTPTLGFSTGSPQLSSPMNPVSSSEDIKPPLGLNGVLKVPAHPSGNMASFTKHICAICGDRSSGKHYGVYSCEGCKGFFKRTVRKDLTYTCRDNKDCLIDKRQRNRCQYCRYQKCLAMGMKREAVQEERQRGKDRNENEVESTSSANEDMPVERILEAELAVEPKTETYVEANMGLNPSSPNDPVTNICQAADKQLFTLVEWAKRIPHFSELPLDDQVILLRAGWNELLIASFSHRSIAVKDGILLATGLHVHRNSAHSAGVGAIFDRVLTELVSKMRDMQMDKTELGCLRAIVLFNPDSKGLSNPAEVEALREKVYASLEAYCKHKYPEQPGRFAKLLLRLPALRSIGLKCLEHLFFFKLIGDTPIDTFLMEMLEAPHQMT
Outline: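 Read-out: fluorescent reporter-transcript fragments quantified by capillary electrophoresis after RT-PCR. Transiently transfected HepG2 cells carrying GAL4-UAS reporters and NR-GAL4 chimeras were exposed to chemical for 24 h; activity scored as increase over DMSO.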

[14] = molecular target: human Retinoid X Receptor beta (RXRb), RXRB (gene 6257) (UniProt P28702); assay: ATG_RXRb_TRANS: Attagene TRANS-FACTORIAL HepG2 Assay for human Retinoid X Receptor beta (RXRb) (AID 2283013; active = hit-call score of the fitted dose curve at least 0.9, where 1 is the maximum)
Sequence of human Retinoid X Receptor beta (RXRb), RXRB (gene 6257) (P28702 whole entry, looked up, the tested form may be a part): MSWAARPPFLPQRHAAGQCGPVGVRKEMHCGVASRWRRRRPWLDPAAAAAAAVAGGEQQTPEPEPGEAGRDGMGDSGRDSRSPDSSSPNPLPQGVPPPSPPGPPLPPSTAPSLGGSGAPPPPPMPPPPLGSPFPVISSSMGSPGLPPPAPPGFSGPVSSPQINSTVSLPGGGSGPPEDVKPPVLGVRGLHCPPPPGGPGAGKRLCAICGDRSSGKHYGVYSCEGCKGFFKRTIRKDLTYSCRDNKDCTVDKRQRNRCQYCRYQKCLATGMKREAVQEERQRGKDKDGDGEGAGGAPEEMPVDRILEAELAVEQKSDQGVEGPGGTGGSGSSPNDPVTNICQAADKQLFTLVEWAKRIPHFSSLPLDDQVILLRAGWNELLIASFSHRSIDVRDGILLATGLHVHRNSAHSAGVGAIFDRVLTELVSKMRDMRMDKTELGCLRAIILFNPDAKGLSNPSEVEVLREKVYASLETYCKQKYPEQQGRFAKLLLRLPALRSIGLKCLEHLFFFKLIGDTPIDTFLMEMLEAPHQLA
Outline: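 Read-out: reporter mRNA induction via RT-PCR plus capillary electrophoresis fluorescence, analysed as signal increase relative to DMSO. Cells were human HepG2, transiently transfected with GAL4-UAS reporter constructs and chimeric receptor-Gal4 fusions, dosed for 24 h.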

[15] = molecular target: human Retinoic Acid Receptor gamma (RARg), RARG (gene 5916) (UniProt P13631); assay: ATG_RARg_TRANS: Attagene TRANS-FACTORIAL HepG2 Assay for human Retinoic Acid Receptor gamma (RARg) (AID 2283009; active = hit-call score of the fitted dose curve at least 0.9, where 1 is the maximum)
Sequence of human Retinoic Acid Receptor gamma (RARg), RARG (gene 5916) (P13631 whole entry, looked up, the tested form may be a part): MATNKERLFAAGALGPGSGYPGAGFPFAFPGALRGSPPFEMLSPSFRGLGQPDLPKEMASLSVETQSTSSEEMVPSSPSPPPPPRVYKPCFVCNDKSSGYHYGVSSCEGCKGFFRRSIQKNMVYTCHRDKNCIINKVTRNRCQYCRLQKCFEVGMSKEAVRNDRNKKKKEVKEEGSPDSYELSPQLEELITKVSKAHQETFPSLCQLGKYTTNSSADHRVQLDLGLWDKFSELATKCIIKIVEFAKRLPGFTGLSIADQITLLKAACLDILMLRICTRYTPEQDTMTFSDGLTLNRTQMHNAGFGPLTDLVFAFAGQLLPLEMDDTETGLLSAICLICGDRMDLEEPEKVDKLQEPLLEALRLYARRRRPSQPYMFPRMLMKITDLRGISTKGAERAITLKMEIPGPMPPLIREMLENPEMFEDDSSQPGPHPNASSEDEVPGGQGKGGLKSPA
Outline: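 Readout: reporter transcript levels via RT-PCR, 6-FAM primer-extension labelling, HpaI digestion and capillary electrophoresis. Cells: HepG2 carrying transfected RARg-GAL4 chimera plus UAS reporter set. Dosing 24 h; DMSO negative control.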

[16] = molecular target: human Thyroid Receptor alpha (THRa1), THRA (gene 7067) (UniProt P10827); assay: ATG_THRa1_TRANS: Attagene TRANS-FACTORIAL HepG2 Assay for human Thyroid Receptor alpha (THRa1) (AID 2283014; active = hit-call score of the fitted dose curve at least 0.9, where 1 is the maximum)
Sequence of human Thyroid Receptor alpha (THRa1), THRA (gene 7067) (P10827 whole entry, looked up, the tested form may be a part): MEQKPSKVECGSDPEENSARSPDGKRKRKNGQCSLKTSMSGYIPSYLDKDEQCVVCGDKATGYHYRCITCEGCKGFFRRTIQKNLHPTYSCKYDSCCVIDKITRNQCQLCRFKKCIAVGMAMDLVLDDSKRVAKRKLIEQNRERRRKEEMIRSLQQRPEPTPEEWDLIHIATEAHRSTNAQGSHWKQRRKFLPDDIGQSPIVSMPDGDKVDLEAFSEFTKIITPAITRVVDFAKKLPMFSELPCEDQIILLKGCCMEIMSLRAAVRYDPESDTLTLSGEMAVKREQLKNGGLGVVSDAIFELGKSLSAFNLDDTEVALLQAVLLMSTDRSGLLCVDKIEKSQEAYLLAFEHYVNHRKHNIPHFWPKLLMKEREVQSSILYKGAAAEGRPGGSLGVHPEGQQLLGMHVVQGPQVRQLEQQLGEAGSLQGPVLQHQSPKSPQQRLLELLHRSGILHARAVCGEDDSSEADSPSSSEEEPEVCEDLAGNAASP
Outline: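 HepG2 cells transiently transfected with multiplexed GAL4-UAS reporter units for exogenous chimeric THRa1-Gal4; reporter mRNA measured 24 h after dosing by RT-PCR, 6-FAM labelling, HpaI digestion and capillary electrophoresis. Gain-of-signal fitted versus DMSO baseline.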

[17] = molecular target: human Peroxisome Proliferator-activated Receptor alpha (PPARa), PPARA (gene 5465) (UniProt Q07869); assay: ATG_PPARa_TRANS: Attagene TRANS-FACTORIAL HepG2 Assay for human Peroxisome Proliferator-activated Receptor alpha (PPARa) (AID 2283001; active = hit-call score of the fitted dose curve at least 0.9, where 1 is the maximum)
Sequence of human Peroxisome Proliferator-activated Receptor alpha (PPARa), PPARA (gene 5465) (Q07869 whole entry, looked up, the tested form may be a part): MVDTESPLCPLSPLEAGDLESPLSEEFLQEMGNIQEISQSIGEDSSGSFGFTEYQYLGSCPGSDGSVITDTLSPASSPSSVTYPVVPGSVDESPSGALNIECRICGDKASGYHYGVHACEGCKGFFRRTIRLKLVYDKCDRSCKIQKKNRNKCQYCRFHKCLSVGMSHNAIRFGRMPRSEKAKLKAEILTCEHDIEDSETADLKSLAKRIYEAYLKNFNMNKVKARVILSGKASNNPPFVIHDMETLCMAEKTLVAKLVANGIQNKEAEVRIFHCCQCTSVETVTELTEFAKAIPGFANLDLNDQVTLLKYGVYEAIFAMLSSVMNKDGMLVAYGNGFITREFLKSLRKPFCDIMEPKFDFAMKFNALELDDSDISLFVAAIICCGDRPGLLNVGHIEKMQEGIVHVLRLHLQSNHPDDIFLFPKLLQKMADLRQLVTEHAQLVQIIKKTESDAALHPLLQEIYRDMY
Outline: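 Exposure: 24 h, transiently transfected HepG2 cells. Endpoint: GAL4-UAS reporter mRNA, RT-PCR with capillary electrophoresis fluorescence. Baseline: DMSO; increases fitted.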

[18] = molecular target: Nuclear receptor subfamily 1 group I member 2 (Homo sapiens) (UniProt O75469); assay: ATG_PXR_TRANS: Attagene TRANS-FACTORIAL HepG2 Assay for human Pregnane X Receptor (PXR) (AID 2283008; active = hit-call score of the fitted dose curve at least 0.9, where 1 is the maximum)
Sequence of Nuclear receptor subfamily 1 group I member 2 (Homo sapiens) (O75469 whole entry, looked up, the tested form may be a part): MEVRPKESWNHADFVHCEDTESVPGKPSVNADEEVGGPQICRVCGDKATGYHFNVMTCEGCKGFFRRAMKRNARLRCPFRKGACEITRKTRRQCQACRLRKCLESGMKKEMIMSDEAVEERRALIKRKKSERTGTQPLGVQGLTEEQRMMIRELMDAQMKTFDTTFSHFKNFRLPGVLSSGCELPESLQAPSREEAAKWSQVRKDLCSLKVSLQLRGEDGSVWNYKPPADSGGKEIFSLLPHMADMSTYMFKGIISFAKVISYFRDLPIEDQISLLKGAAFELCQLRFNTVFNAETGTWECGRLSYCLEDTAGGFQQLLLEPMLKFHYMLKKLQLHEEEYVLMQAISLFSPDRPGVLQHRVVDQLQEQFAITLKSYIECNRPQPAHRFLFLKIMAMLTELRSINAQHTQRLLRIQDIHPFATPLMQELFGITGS
Outline: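 Transactivation by exogenous PXR–GAL4 fusion measured as reporter transcript induction after 24 h compound treatment of transfected human HepG2 cells. Read-out via RT-PCR and capillary electrophoresis of labelled fragments, fitted upward relative to DMSO.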

[19] = molecular target: human RAR-related Orphan Receptor gamma (RORg), RORC (gene 6097) (UniProt P51449); assay: ATG_RORg_TRANS: Attagene TRANS-FACTORIAL HepG2 Assay for human RAR-related Orphan Receptor gamma (RORg) (AID 2283011; active = hit-call score of the fitted dose curve at least 0.9, where 1 is the maximum)
Sequence of human RAR-related Orphan Receptor gamma (RORg), RORC (gene 6097) (P51449 whole entry, looked up, the tested form may be a part): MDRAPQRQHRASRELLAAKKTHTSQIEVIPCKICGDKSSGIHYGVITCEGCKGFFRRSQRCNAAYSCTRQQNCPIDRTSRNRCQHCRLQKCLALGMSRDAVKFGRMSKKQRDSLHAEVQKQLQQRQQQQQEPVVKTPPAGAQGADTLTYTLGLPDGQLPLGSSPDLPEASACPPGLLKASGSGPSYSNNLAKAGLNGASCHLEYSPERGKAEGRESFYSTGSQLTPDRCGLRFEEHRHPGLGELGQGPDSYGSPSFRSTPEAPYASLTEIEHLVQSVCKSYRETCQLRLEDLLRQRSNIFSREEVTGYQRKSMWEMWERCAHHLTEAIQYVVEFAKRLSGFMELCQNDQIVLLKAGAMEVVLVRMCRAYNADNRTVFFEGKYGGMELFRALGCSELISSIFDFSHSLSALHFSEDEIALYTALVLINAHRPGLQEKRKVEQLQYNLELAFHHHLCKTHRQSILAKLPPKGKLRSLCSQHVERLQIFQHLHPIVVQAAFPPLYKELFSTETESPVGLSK
Outline: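 Readout: reporter transcript induction (RT-PCR, fluorescent primer extension, capillary electrophoresis) after 24 h compound exposure of transiently transfected HepG2 cells carrying a RORg-Gal4 chimera and GAL4-UAS reporters; DMSO served as baseline, with increasing signal fitted.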

[20] = molecular target: human RAR-related Orphan Receptor beta (RORb), RORB (gene 6096) (UniProt Q92753); assay: ATG_RORb_TRANS: Attagene TRANS-FACTORIAL HepG2 Assay for human RAR-related Orphan Receptor beta (RORb) (AID 2283010; active = hit-call score of the fitted dose curve at least 0.9, where 1 is the maximum)
Outline: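 HepG2, transient MRTU transfection (GAL4-UAS reporters, exogenous NR-Gal4 chimeras); 24 h compound exposure; total RNA → RT-PCR → 6-FAM primer extension → HpaI digest → CE fluorescence. Positive direction vs DMSO baseline.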

Measured: AC50

O=C(CCCCCCCCc1cccnc1)N1CCC(C=C(c2ccccc2)c2ccccc2)CC1
active: [2] 4.68 µM | [3] 8.91 µM | [4] 19.3 µM | [5] 8.68 µM | [6] 7.01 µM | [7] 14.3 µM | [8] 9.64 µM | [10] 15.4 µM | [11] 5.66 µM | [12] 1.41 µM
inactive: [1] | [9] | [13] | [14]

CNCc1ccc(NC(=O)c2c[nH]c3c2C(=O)CCC3)cc1
active: [2] 56.6 µM
not listed: [14] | [17] | [18] | [19] | [20]
inactive: all other assays above

COC(=O)c1c(Cl)c(Cl)c(C(=O)OC)c(Cl)c1Cl
active: [11] 14.6 µM | [12] 35.9 µM | [14] 30.8 µM
not listed: [15] | [16] | [20]
inactive: all other assays above

COCCOc1cc2cc(C(=O)NC3CCN(C(C)C)CC3)n(CC(=O)Nc3ccc(Cl)cn3)c2cn1
active: [1] 180 µM | [2] 72.9 µM | [3] 119 µM
not listed: [9] | [12] | [16] | [19]
inactive: all other assays above

C[C@](N)(Cc1ccc(O)c(O)c1)C(=O)O
not listed: [12] | [13] | [15] | [17] | [18] | [19] | [20]
inactive: all other assays above

COc1ccc(-n2nc(C(F)F)cc2-c2ccc(S(C)=O)cc2)cc1 (centres undefined)
not listed: [7] | [16] | [17] | [19] | [20]
inactive: all other assays above

O=C(O)c1cccc(Oc2ccccc2)c1
active: [12] 59.8 µM
not listed: [7] | [9] | [13] | [15] | [18] | [20]
inactive: all other assays above
